Assay results: PubChem BioAssay AID2314 (National Center for Advancing Translational Sciences (NCATS), 2010)
In all, about 300,000 compounds went through this assay and about 37,000 (12%) were called active. This is one part of a sample in which actives are shown more often than they occur. Cut-off read from the data, not from the text of the source: active = max response mostly above about 13% (no sharp cut-off); inactive = mostly below about 14%.

Test: Cycloheximide Counterscreen for Small Molecule Inhibitors of Shiga Toxin; note: read at 38.3 µM for the half of the compounds with a filed dose; 0% is about no effect
Settings: cell reporter, cycloheximide protein synthesis inhibition counterscreen; hits give high values

SMILES	max response
Cn1nccc1C(=O)N1CCCC(C(=O)c2ccc(Oc3ccccc3)cc2)C1 (centres undefined)	-1.23% (inactive)
COc1ccc(NC2CCCN(C(=O)c3ccncc3)C2)cc1 (centres undefined)	-1.48% (inactive)
COc1ccc(C(=O)Nc2ccc(F)cc2F)cc1	28.7% (inactive)
COc1cccc(CNS(=O)(=O)c2ccc3c(c2)CC(C)N3C(=O)C2CCC2)c1 (centres undefined)	8.91% (inactive)
COc1ccc(CN2CCC(=O)c3ccccc3S2(=O)=O)cc1	-4.16% (inactive)
CN(c1ccccc1)S(=O)(=O)c1ccc2[nH]c(=O)[nH]c2c1	-2.46% (inactive)
COc1cccc(-n2c(=S)sc3c(=O)n(-c4ccccc4C)c(SCC(=O)O)nc32)c1	-1.2% (inactive)
COc1cc2cc(C(=O)N/N=C/c3cccc(OC)c3OC)[nH]c2cc1OC	0.0255% (inactive)
COc1cccc(CNC(=O)c2cccnc2Sc2ccc(Cl)cc2)c1	0.861% (inactive)
COc1cccc(NC(=O)c2ccc(S(=O)(=O)N(C)C)cc2)c1	9.95% (inactive)
C[C@@H](NC(=O)OC(C)(C)C)c1nnc(S(=O)(=O)Cc2ccccc2)o1	15.5% (active)
COC(=O)c1ccc(CSc2ccc3nnc(-c4ccccc4)n3n2)o1	15.3% (inactive)
CC1CCN(CC(=O)c2c[nH]c3ccccc23)CC1	22.4% (inactive)
Cc1cc(O)ccc1-c1cnc2ccccc2n1	34.4% (active)
Cc1ccc(NC(=O)CN2CCC(C(N)=O)CC2)cc1[N+](=O)[O-]	15.7% (active)
Cc1ccc(/C=N/NC(=O)COc2ccccc2-c2ccccc2)cc1	-1.02% (inactive)
CCc1ccc(CN(C)C(=O)CCc2nnc(-c3ccc(-c4ccccc4)cc3)o2)nc1	16.7% (active)
COc1cc(OC)cc(C(=O)N[C@H](C(=O)OCC(=O)NC(C)c2ccccc2)C(C)C)c1 (some centres undefined)	6.33% (inactive)
O=C(Nc1ccc(Cl)cn1)Nc1cccs1	47.7% (active)
COc1ccccc1CNC(=O)c1cc(=O)c2ccccc2o1	28.7% (inactive)

SMILES	max response
CCCCOc1ccc(N(CC(=O)NCC2CCCO2)C(=O)CCC(=O)Nc2cc(C)ccn2)cc1 (centres undefined)	-1.91% (inactive)
Cc1ccc2[nH]cc(CCNC(=O)c3ccc([N+](=O)[O-])cc3)c2c1	0.0509% (inactive)
CCC(=O)N(Cc1cc2cc(OC)ccc2[nH]c1=O)c1ccccc1C	-0.76% (inactive)
Oc1ccc(Br)cc1C=Nc1ccc2[nH]ncc2c1	-2.62% (inactive)
O=C(O)/C=C/c1ccc2c(c1)OCCO2	5.58% (inactive)
CCN(CC)CCCNC(=O)CCc1ccccc1	10.2% (inactive)
CC(C)c1ccc(NC(=O)[C@@H](NC(=O)N2CC(=O)Nc3ccccc32)C(C)C)cc1	1.52% (inactive)
Cc1ccc(N/C=C/C(=O)c2ccccc2)cc1C	45.6% (active)
Cc1cc(OCC(=O)NCC(O)c2ccccc2)c2c(C)c(C)c(=O)oc2c1 (centres undefined)	8.74% (inactive)
CCOc1ccc(C2C(C#N)=C(N)N(N(C)C)C3=C2C(=O)CCC3)cc1 (centres undefined)	0.68% (inactive)
CN1CCN(c2cc3c(cc2F)c(=O)c(C(=O)O)cn3CCF)CC1	-3.38% (inactive)
COc1cccc(C2CC(c3cccs3)=NN2C(=O)CSC2=NCCS2)c1OC (centres undefined)	-1.93% (inactive)
O=C(Nc1cccc(-c2nc3ccccc3[nH]2)c1)c1ccc(C(=O)Nc2cccc(-c3nc4ccccc4[nH]3)c2)cc1	48.3% (active)
COC(=O)c1ccc(NC(=O)CSc2nnc(-c3ccncc3)n2C)cc1	0.526% (inactive)
Cc1cccn2c(=O)c3cc(C(=O)NCCN4CCOCC4)c(=N)n(Cc4cccnc4)c3nc12	-3.88% (inactive)
CNC(=O)c1[nH]cnc1C(=O)N[C@@H](CC(C)C)C(=O)OC(C)(C)C	-1.12% (inactive)
COc1ccc(-c2noc(-c3ccc(C)cc3)n2)cc1	39.5% (active)
CCOC(=O)C(CC)Sc1ncnc2c1nnn2-c1ccc(F)cc1 (centres undefined)	-1.76% (inactive)
COc1cccc2cc(-c3cc(=O)oc4cc(C)c(O)cc34)oc12	8.46% (inactive)
COc1ccc(CN2CCNC(=O)C2CC(=O)NCc2cn[nH]c2-c2ccccc2)c(F)c1 (centres undefined)	-3.59% (inactive)

SMILES	max response
O=C(Nc1ccc([N+](=O)[O-])cc1)C1CC12CCC2 (centres undefined)	21.8% (active)
CC(CNc1ccc([N+](=O)[O-])cc1)NC(=O)c1ccccc1Br (centres undefined)	-2.28% (inactive)
Cc1ccc2nc(N3C(=O)C(O)=C(C(=O)c4ccco4)C3c3cccc(O)c3)sc2c1 (centres undefined)	23.5% (active)
O=C(CN(Cc1ccccc1)C(=O)CCC(=O)Nc1ccccn1)NCCc1ccccc1	-3.42% (inactive)
CC(C)=CCCC(C)CN1CCC(n2nccc2NC(=O)c2ccccc2)CC1 (centres undefined)	-5.01% (inactive)
O=C(CSc1ncnc2c1oc1ccccc12)NC1CCCC1	13.3% (active)
O=C(COC(=O)Cc1ccccc1)Nc1ccc(F)cc1	-1.31% (inactive)
CCCNC(=O)CCn1nc(-c2ccccc2)c2ccccc2c1=O	-3.01% (inactive)
COc1cc(OC)c(NS(=O)(=O)c2cn(C)cn2)cc1Cl	-0.545% (inactive)
Cc1cccc(N(C)C(=O)CN2C(=O)COc3ccc(S(=O)(=O)N4CCCCCC4)cc32)c1	-2.56% (inactive)
CN(C)CCCn1c(=O)n(Cc2ccccc2)c(=O)c2c3c(sc21)CCCCC3	-4.51% (inactive)
COc1cccc(N(CC(=O)Nc2cccc(F)c2)S(C)(=O)=O)c1	-5.13% (inactive)
COc1ccc(NC(=O)CC(NC(C)c2ccccc2)C(=O)O)cc1 (centres undefined)	-3.91% (inactive)
COC(=O)C(C(=O)Nc1cccc(C)n1)C1CCCCCC1 (centres undefined)	0.569% (inactive)
O=C(Nc1cc(=O)[nH]c2ncnn12)c1ccccc1Cl	-7.22% (inactive)
CC1CCN(CC(=O)Nc2nccs2)CC1	-2.21% (inactive)
CC(C)(C)c1cc(NC(=O)NN2CCOCC2)nn1-c1c(Cl)cc(Cl)cc1Cl	6.4% (inactive)
COCCN(C(=O)CCC(=O)Nc1nccs1)C(C(=O)NCCC(C)C)c1ccc(F)cc1 (centres undefined)	-2.06% (inactive)
CCc1cccc(NC(=O)CCCN2C(=O)C(c3ccccc3)Oc3cccnc32)c1 (centres undefined)	11.2% (inactive)
